# Results published in PubChem BioAssay (NCI).
# About 83,000 compounds went through this panel and 20% of them were active in at least one assay; those are over-represented in the sample as a whole.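 Method: cells in 96-well plates; compound added at one concentration; 48 h incubation; percent growth measured; values under 10 scored active.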 Unmarked numbers belong to inactive results. Calls of active or inactive are those of the source.
# System: MDA-MB-468 breast
# Test: NCI-60 one-dose screen, 48 h (100 = growth as untreated, 0 = no growth, -100 = all killed)
# Settings: 10 µM unless noted
row,Compound,growth
1,Cc1ccc(-c2csc(N/N=C/c3cccs3)n2)cc1,65.1%
2,Cc1cc2nc(C(Cl)Cl)nc(-c3ccccc3)n2n1,-20.7% (active)
3,C=C(c1ccc(OC)c(/C=C/C(=O)c2cc(OC)c(OC)c(OC)c2)c1)c1cc(OC)c(OC)c(OC)c1,-8.58% (active)
4,Cc1cccc(C)c1NC(=O)c1sc2nc3c(cc2c1N)C(=O)CCC3,34.3%
5,O=C(N=Nc1c(O)[nH]c2ccccc12)Nc1ccccc1Cl,11.5%
6,COC(=O)[C@]12CC[C@@H](C)[C@H](C)[C@@H]1C1=CC[C@@H]3[C@@]4(C)C[C@@H](O)[C@H](O)[C@@](C)(CO)C4=CC[C@@]3(C)[C@]1(C)CC2,-66.4% (active)
